About 83,000 compounds went through this panel and 20% of them were active in at least one assay; those are over-represented in the sample as a whole.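 96-well plates, one dose, 48 hours. Percent growth reported; active if below 10.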 The source made the active and inactive calls.
Key:
Test in all cases: NCI-60 one-dose screen, 48 h (100 = growth as untreated, 0 = no growth, -100 = all killed)
Conditions in all cases: 10 µM unless noted
DU-145 prostate = test system: DU-145 prostate
K-562 leukemia = test system: K-562 leukemia
MALME-3M melanoma = test system: MALME-3M melanoma
MDA-MB-231 breast = test system: MDA-MB-231 breast
RXF 393 renal = test system: RXF 393 renal
SF-268 CNS = test system: SF-268 CNS
SF-295 CNS = test system: SF-295 CNS
SF-539 CNS = test system: SF-539 CNS
UACC-257 melanoma = test system: UACC-257 melanoma
M14 melanoma = test system: M14 melanoma

Measured: growth

CN1CCN(CC#CCn2c3c(c4ccccc42)C[C@]2(C)[C@H]4CC=C5[C@@H]6CC(C)(C)CC[C@]6(C(=O)N6CCOCC6)CC[C@@]5(C)[C@]4(C)CC[C@H]2C3(C)C)CC1
inactive: DU-145 prostate 64.8% | MALME-3M melanoma 83.3% | MDA-MB-231 breast 43.1% | RXF 393 renal 68.4% | SF-268 CNS 83.5% | SF-295 CNS 99.3% | SF-539 CNS 73.9% | UACC-257 melanoma 102% | M14 melanoma 87.7%
active: K-562 leukemia -23%

O=c1nc(Nc2ccc([N+](=O)[O-])cc2O)sc2ccccc12
inactive: DU-145 prostate 25.1% | K-562 leukemia 12.9% | MALME-3M melanoma 30.7% | MDA-MB-231 breast 51.8% | SF-268 CNS 59.4% | UACC-257 melanoma 65% | M14 melanoma 17.5%
active: RXF 393 renal 7.31% | SF-295 CNS -34.2% | SF-539 CNS -36.5%

CC(Nc1ncnc2ccc(-c3cnc(N)nc3)cc12)c1ccccc1 (stereo not given)
inactive: DU-145 prostate 25.1% | K-562 leukemia 44.5% | MALME-3M melanoma 28.9% | MDA-MB-231 breast 25.4% | SF-268 CNS 40.9% | SF-295 CNS 29.6% | SF-539 CNS 23.4% | UACC-257 melanoma 77.2% | M14 melanoma 48.3%
active: RXF 393 renal -2.14%

C=C(C)[C@@H]1CC[C@]2(COP(=O)(OCC)OCC)CC[C@]3(C)[C@H](CC[C@@H]4[C@@]5(C)CC[C@H](OP(=O)(OCC)OCC)C(C)(C)[C@@H]5CC[C@]43C)[C@@H]12
inactive: DU-145 prostate 69.7% | K-562 leukemia 19.6% | MALME-3M melanoma 50.8% | MDA-MB-231 breast 50.7% | RXF 393 renal 45.3% | SF-268 CNS 64.6% | SF-295 CNS 14.6% | SF-539 CNS 70.5% | UACC-257 melanoma 46.8% | M14 melanoma 51.6%

Cc1ccc(N2CCN(C3=C(Cl)C(=O)c4ncccc4C3=O)CC2)cc1
inactive: DU-145 prostate 51.7% | MALME-3M melanoma 52.8% | MDA-MB-231 breast 24.5% | RXF 393 renal 12.5% | SF-268 CNS 80.2% | SF-295 CNS 97.5% | SF-539 CNS 86.6% | UACC-257 melanoma 29.6% | M14 melanoma 70.3%
active: K-562 leukemia 6.28%

Cc1c(C(=O)/C=C/c2ccc(Cl)cc2)nnn1-c1ccc2oc(=O)ccc2c1
inactive: DU-145 prostate 104% | K-562 leukemia 83.4% | MALME-3M melanoma 98.8% | MDA-MB-231 breast 94% | RXF 393 renal 86.5% | SF-268 CNS 102% | SF-295 CNS 88.9% | SF-539 CNS 99.5% | UACC-257 melanoma 99.9% | M14 melanoma 95.6%

CN1CCN(c2ccc(Nc3nc(NCCNC(=O)c4ccccc4)c4sccc4n3)cc2)CC1
active: K-562 leukemia 8.82% | SF-539 CNS -75.4%
inactive: DU-145 prostate 79.4% | MALME-3M melanoma 30.6% | MDA-MB-231 breast 54.3% | RXF 393 renal 33.8% | SF-268 CNS 64.6% | SF-295 CNS 76.9% | UACC-257 melanoma 33.3% | M14 melanoma 27.8%

COc1ccccc1Cn1cc(C#N)c(N)c1C(=O)c1ccc(Br)cc1
inactive: DU-145 prostate 104% | K-562 leukemia 83.2% | MALME-3M melanoma 96% | MDA-MB-231 breast 88.7% | RXF 393 renal 92.1% | SF-268 CNS 96.2% | SF-295 CNS 93% | SF-539 CNS 99.8% | UACC-257 melanoma 100% | M14 melanoma 98.5%

Oc1ccc(-c2nc3ccc(/C(=N\N=C\c4ccc(Cl)cc4)c4ccccc4)cc3[nH]2)cc1
inactive: DU-145 prostate 88.3% | K-562 leukemia 70.8% | MALME-3M melanoma 101% | MDA-MB-231 breast 91.1% | RXF 393 renal 93.5% | SF-268 CNS 90.9% | SF-295 CNS 82.6% | SF-539 CNS 87% | UACC-257 melanoma 92% | M14 melanoma 63.5%

NC1CC2(CCN(c3cnc(C(=O)Nc4cc(F)cc5cccnc45)cn3)CC2)C1
inactive: DU-145 prostate 81.3% | MALME-3M melanoma 96.2% | MDA-MB-231 breast 80.1% | RXF 393 renal 73.5% | SF-268 CNS 83.1% | SF-295 CNS 58% | SF-539 CNS 75.7% | UACC-257 melanoma 103% | M14 melanoma 78.9%
active: K-562 leukemia -13.3%

CC(Nc1ncnc2ccc(-c3cnc4cnccn34)cc12)c1ccccc1 (stereo not given)
inactive: DU-145 prostate 37.4% | K-562 leukemia 48.3% | MALME-3M melanoma 58% | MDA-MB-231 breast 64.3% | RXF 393 renal 46.6% | SF-268 CNS 67.7% | SF-295 CNS 50.5% | SF-539 CNS 66% | UACC-257 melanoma 75.4% | M14 melanoma 77.8%

C#CCn1cc(/C=N/Nc2nc(-c3ccc(Br)cc3)cs2)c2ccccc21
inactive: DU-145 prostate 114% | K-562 leukemia 110% | MALME-3M melanoma 100% | MDA-MB-231 breast 95.8% | RXF 393 renal 105% | SF-268 CNS 108% | SF-295 CNS 97.6% | SF-539 CNS 93% | UACC-257 melanoma 105% | M14 melanoma 93.9%

CCCCSC1=C(Cl)CN(c2ccc(Cl)cc2)C1=O
inactive: DU-145 prostate 106% | K-562 leukemia 82.6% | MALME-3M melanoma 103% | MDA-MB-231 breast 104% | RXF 393 renal 109% | SF-268 CNS 105% | SF-295 CNS 93% | SF-539 CNS 85.2% | UACC-257 melanoma 107% | M14 melanoma 96.5%

— PubChem BioAssay (NCI)
